This is part of a sample that, as a whole, favours compounds with a hit. Of some 83,000 tested, about 20% had one in any assay.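 Each cell line was grown in a 96-well plate and treated with one concentration of compound for 48 hours. Values below 10 were considered active.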 Values without a mark were called inactive. Activity calls are given as the source filed them.

Test in all cases: NCI-60 one-dose screen, 48 h (100 = growth as untreated, 0 = no growth, -100 = all killed)
For assay [1], the system named is NCI-H23 lung. The note with it: 10 µM unless noted.
The subject of assay [2] is NCI-H226 lung. The conditions noted are these: 10 µM unless noted.
Assay [3] relates to NCI-H322M lung. The conditions noted are these: 10 µM unless noted.
The test system of assay [4] is NCI-H460 lung. The conditions noted are these: 10 µM unless noted.
The test system of assay [5] is NCI-H522 lung. The conditions noted are these: 10 µM.
The subject of assay [6] is A549/ATCC NSCLC. The conditions noted are these: 10 µM unless noted.
Assay [7] has as its system COLO 205 colon. The conditions noted are these: 10 µM unless noted.
Assay [8] relates to DU-145 prostate. The note with it: 10 µM unless noted.
The subject of assay [9] is K-562 leukemia. The conditions noted are these: 10 µM unless noted.
In assay [10] the test system is MALME-3M melanoma. The conditions noted are these: 10 µM unless noted.
The subject of assay [11] is MDA-MB-231 breast. The conditions noted are these: 10 µM unless noted.
Assay [12] relates to RXF 393 renal. The note with it: 10 µM unless noted.
The test system of assay [13] is SF-268 CNS. The note with it: 10 µM unless noted.
The subject of assay [14] is SF-295 CNS. The conditions noted are these: 10 µM unless noted.
The subject of assay [15] is SF-539 CNS. The note with it: 10 µM unless noted.
The test system of assay [16] is UACC-257 melanoma. The conditions noted are these: 10 µM unless noted.
Assay [17] concerns 786-0 renal. The note with it: 10 µM unless noted.
In assay [18] the test system is M14 melanoma. The conditions noted are these: 10 µM unless noted.
Assay [19] relates to HOP-92 NSCLC. The conditions noted are these: 10 µM.

On to `COc1cc(/C=C/C(=O)c2ccc(F)cc2)ccc1OCCCCOc1cc2c(cc1OC)C(=O)N1CCCC1C=N2` (centres undefined), for which the growth was -33.9% (active) in assay [1]; -8.87% (active) in assay [2]; 88.1% in assay [3]; -49.5% (active) in assay [4]; -61.1% (active) in [5]; 45.9% in assay [6]. The growth in [7] was -45.2% (active); in assay [8], -72.1% (active); in [9] it was -23.9% (active); in assay [10], -6.3% (active); in assay [11], -15% (active); in assay [12] it was -71.6% (active). Also, the growth in [13] was -12.4% (active); in assay [14] it was -29.1% (active); in [15] it was -61.9% (active); in [16], 2.17% (active).
`O=C(/C(Br)=C/c1ccccc1)c1ccccc1`: the growth in assay [1] was 93.3%; in assay [2], 110%; in assay [3], 107%; in assay [4], 84.9%; in assay [6] it was 78.6%; in assay [17], -90.5% (active). The growth in assay [7] was -70.8% (active); in [8], 64.1%; in assay [9], -1.65% (active); in assay [10] it was -36.9% (active); in assay [11], 42.6%; in assay [12] it was -58.2% (active). Also, the growth in assay [13] is 78.9%; in assay [14], 103%; in assay [15], -41.7% (active); in assay [16] it was -5.24% (active); in assay [18] it was -95.4% (active).
With `CCOC(=O)C1C(=O)C(=O)N(C(C)C)C1C(=O)OCC` (centres undefined), the growth in [1] is 97.3%; in assay [2] it was 100%; in [3] it was 104%; in assay [4], 106%; in assay [5] it was 118%; in assay [17], 107%. Also, the growth in [7] was 118%; in assay [8] it was 113%; in assay [9], 108%; in [10], 92.4%; in [11], 103%; in assay [12], 105%. In addition, the growth is 99.3% in assay [13]; 98.2% in assay [14]; 99.8% in [15]; 86.7% in [16]; 111% in [18].
Take `Cc1c(Cc2ccccc2)c(=O)oc2c(C)c(OCc3n[nH]c(=S)o3)ccc12`: the growth is 57.7% in assay [1]; 84.8% in [2]; 63.8% in assay [3]; 3.31% (active) in assay [4]; 61% in assay [5]; 26.9% in assay [6]. Further, the growth is 68.9% in assay [17]; 19.4% in [8]; 71.6% in assay [9]; 48.7% in assay [10]; 80.7% in assay [11]; 98.8% in assay [12]. Further, the growth was 75.9% in assay [13]; 77% in assay [14]; 92.1% in assay [15]; 88% in assay [16]; 99.3% in [18].
Regarding `OC(c1ccccc1)(c1ccccc1)C(F)(F)F`, the growth in [1] was 97.4%; in assay [2], 112%; in assay [3] it was 116%; in [19], 95.7%; in assay [5], 84.6%; in assay [6], 99.1%. The growth in assay [17] was 106%; in [7], 107%; in assay [8], 109%; in assay [9], 99.7%; in [10], 122%; in [11] it was 101%. The growth in assay [12] is 120%; in assay [13], 82.8%; in [14], 107%; in assay [15], 101%; in assay [16] it was 104%.
Turning to `CCC(C)(CC)c1ccc(O)c(C)c1`, the growth was 98.9% in [1]; 98% in assay [2]; 94.4% in assay [3]; 105% in assay [4]; 94.8% in assay [17]; 105% in [7]. The growth in assay [8] is 114%; in assay [9], 114%; in assay [10], 99.8%; in assay [11], 106%; in assay [12], 108%; in assay [13] it was 109%. Moreover, the growth in assay [14] is 105%; in [15], 100%; in assay [18], 99.7%.
Take `CC(CCN1CCN(CCC(C)CC(C)(C)C)C1CC(C)CC(C)(C)C)CC(C)(C)C` (centres undefined): the growth in assay [1] was 100%; in assay [2], 98.7%; in [3], 99.8%; in assay [4], 101%; in assay [6] it was 96.2%; in assay [17] it was 97.9%. The growth in assay [7] is 86.2%; in assay [8], 103%; in assay [9], 58.2%; in assay [10] it was 99.2%; in assay [11] it was 105%; in assay [13], 91.5%. In addition, the growth is 114% in assay [14], 91.5% in assay [15], 107% in assay [16] and 100% in assay [18].
With `CCOc1ccc(N(C)c2ccc(/C=C/C3=[N+](C)c4ccccc4C3(C)C)cc2)cc1`, the growth in assay [1] is 4.67% (active); in assay [2], 54.2%; in [3] it was 57%; in assay [4], -50% (active); in [6], 9.51% (active); in assay [17], 2.71% (active). In addition, the growth in assay [7] was -77% (active); in [8] it was -3.68% (active); in assay [9], 8.09% (active); in assay [10] it was -73.8% (active); in assay [11] it was -56.2% (active); in assay [12] it was 35.8%. In addition, the growth in assay [13] is -78.9% (active); in assay [14], -2.2% (active); in assay [15] it was 30.5%; in [16], -16.4% (active); in assay [18], 6.52% (active).
In the case of `CCCCCCCCCCCCCCCCNC(=S)N/N=C/c1ccc(OC)cc1`, the growth in assay [1] was 103%; in [2], 98.6%; in assay [3] it was 108%; in assay [4], 104%; in [6], 96.1%; in [17] it was 95.3%. Besides, the growth is 115% in [7]; 104% in [8]; 105% in assay [9]; 103% in [10]; 95.1% in assay [11]; 92% in assay [12]. The growth in [13] is 107%; in assay [14], 84.9%; in assay [15], 91.7%; in assay [16] it was 99.3%; in assay [18], 96.1%.

Source of the values: PubChem BioAssay (NCI).
